Screens from PubChem BioAssay.
CHO-K1 Ca PAM: M1 PAM counterscreen hit in parental CHO-K1 cells; ATP EC20, Fluo-8 calcium fluorescence; 0% at ATP EC20, 100% at ATP max; activation, % at 3 µM; 360,000 tested, 0.02% active;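 active means activation above the run cutoff, the mean activation of all test compounds plus 3 SD, cut at about 40% in these data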;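 further: peak over basal fluorescence ratio in a 140 s read after ATP addition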
ANO1 activ: activators or potentiators of mouse TMEM16A chloride channel | Q8BHY3 | HEK293 TMEM16A/YFP-H148Q/I152L, iodide quench fluorescence; stronger effect = lower value | B-score at 10 µM | 340,000 tested, 0.3% active;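 active means fluorescence-ratio B-score plate-corrected deviation score at least 3 library SD below zero, with starting fluorescence score within 5 deviations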;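 further: channel opened by trigger with iodide after compound preincubation; score built on the fluorescence ratio of max minus min over baseline; more negative score means more quench and so TMEM16A activation or potentiation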
Target sequence (Q8BHY3 whole entry, looked up): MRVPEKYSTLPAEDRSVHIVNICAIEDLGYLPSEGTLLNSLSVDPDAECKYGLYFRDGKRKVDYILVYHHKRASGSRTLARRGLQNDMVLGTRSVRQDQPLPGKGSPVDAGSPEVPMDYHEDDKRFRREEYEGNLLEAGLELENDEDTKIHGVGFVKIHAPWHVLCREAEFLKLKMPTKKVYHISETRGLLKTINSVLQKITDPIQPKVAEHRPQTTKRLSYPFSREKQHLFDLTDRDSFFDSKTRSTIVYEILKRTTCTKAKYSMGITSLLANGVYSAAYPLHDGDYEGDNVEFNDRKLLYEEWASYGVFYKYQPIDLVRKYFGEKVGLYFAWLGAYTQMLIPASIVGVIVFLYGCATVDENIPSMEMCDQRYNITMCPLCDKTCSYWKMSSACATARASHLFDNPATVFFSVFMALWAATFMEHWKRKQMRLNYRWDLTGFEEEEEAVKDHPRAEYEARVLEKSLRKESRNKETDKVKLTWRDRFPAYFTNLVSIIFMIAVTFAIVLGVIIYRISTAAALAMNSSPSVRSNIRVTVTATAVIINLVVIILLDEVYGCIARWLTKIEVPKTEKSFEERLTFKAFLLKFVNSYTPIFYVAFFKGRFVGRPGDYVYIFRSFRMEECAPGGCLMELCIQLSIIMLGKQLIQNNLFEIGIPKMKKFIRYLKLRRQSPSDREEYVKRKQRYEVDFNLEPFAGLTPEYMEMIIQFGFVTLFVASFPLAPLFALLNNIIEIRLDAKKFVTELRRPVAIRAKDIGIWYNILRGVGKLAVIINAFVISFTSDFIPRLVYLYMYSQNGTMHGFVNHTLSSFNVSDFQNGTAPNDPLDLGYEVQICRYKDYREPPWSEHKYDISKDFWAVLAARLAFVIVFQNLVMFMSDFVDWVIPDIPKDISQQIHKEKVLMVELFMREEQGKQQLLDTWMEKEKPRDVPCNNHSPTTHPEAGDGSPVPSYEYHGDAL
NTR1 agonist: NTR1 (human) agonism. P30989. NTR1-U2OS beta-arrestin-GFP spot imaging, agonist mode. activation, % at 20 µM. 330,000 tested, 0.17% active. AID 493036;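 active means activation at or above 40% of the spot to cytoplasm intensity ratio, with at least 20 cells analyzed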
CHO-K1 Ca antag: counter-screen for M1 antagonists: effect in parental CHO-K1 cells; ATP-induced calcium, Fluo-8 fluorescence; inhibition, % at 3 µM; 360,000 tested, 0.6% active; AID 602250;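 active means inhibition above a per-plate cutoff, the plate's mean sample inhibition plus 3 SD, cut at about 24% in these data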
TMEM16A inh: inhibitors of mouse TMEM16A calcium-activated chloride channel | AID 588511 | Q8BHY3 | HEK293 TMEM16A/YFP iodide influx fluorescence, ionomycin | normalized B-score (activity score, 25-100; higher = stronger inhibition) at 10 µM | 310,000 tested, 1.2% active;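 active means ratio plate-corrected score three or more library SD toward inhibition, starting fluorescence score within five deviations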;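 further: score derived from kinetic fluorescence span divided by baseline fluorescence per well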
M1 ag parental: nonselective activator or artifact in parental CHO-K1 cells. AID 602248. 360,000 tested, 0.48% active. Fluo-8 calcium fluorescence; scaled to maximal ATP response, vehicle zero. activation, % at 3 µM; in the data active means activation above about 15%;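 further: untransfected CHO-K1 host cells lacking M1 receptor as counterscreen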
Each line names hits and unclear results; the compound was inactive in the other large screens. An excerpt weighted towards active compounds, which were near 2.2% of everything screened.

N#CC1=CC2CN(Cc3ccccc3)C1C1C(=O)N(c3ccccc3)C(=O)C21 (stereo unspecified)	none (no result: NTR1 agonist, TMEM16A inh)
COc1ccc(CN(Cc2ccccn2)S(=O)(=O)c2ccc(-n3cnnn3)c(OC)c2)cc1	none
CCN(CC)S(=O)(=O)c1cccc(NC(=O)c2ccc(Br)cc2)c1	none
O=c1[nH]c(=S)[nH]cc1Oc1ccc(Cl)cc1	none (no result: NTR1 agonist, TMEM16A inh)
Cc1ccc(C(=O)/C=C/NCc2ccc(F)cc2)cc1	CHO-K1 Ca antag 25
Cc1cc(N2CCN(C(c3ccnc4ccccc34)c3nnnn3-c3c(C)cccc3C)CC2)c2ccccc2n1 (stereo unspecified)	none (no result: ANO1 activ, NTR1 agonist, TMEM16A inh)
COc1cc2c(cc1OC)CN(c1nc(CN3CCOCC3)nc3sc4c(c13)CCCC4)CC2	none
CCOc1ccc(/C=N/NC(=O)c2nnn(-c3nonc3N)c2COc2ccc(F)cc2)cc1	ANO1 activ -5.8
Cc1ccc([C@@H]2C[C@H]3[C@@H](CN2S(=O)(=O)c2ccc(Cl)cc2)C(=O)C[C@@H](c2ccccc2)N3S(=O)(=O)c2ccc(C)cc2)cc1	none (no result: ANO1 activ, NTR1 agonist, TMEM16A inh)
O=C1NC(=O)C(=Cc2ccc(Cl)cc2Cl)S1	none (no result: NTR1 agonist, TMEM16A inh)
CCNC(=O)C1CCCN(C(=O)c2ccccc2F)CC1 (stereo unspecified)	none (no result: ANO1 activ, NTR1 agonist, TMEM16A inh)
O=C(/C(N=Nc1cccc([N+](=O)[O-])c1)=C(/O)c1ccc(Br)cc1)C(F)(F)F	TMEM16A inh 100 (no result: ANO1 activ)
CCc1[nH]nc(C(=O)N2CCCC(C(=O)c3cccc(C(F)(F)F)c3)C2)c1C (stereo unspecified)	M1 ag parental 15.5
Nc1ccn(CCCN2CCN(C(=O)C3CC3)CC2)c(=O)n1	none (no result: ANO1 activ, NTR1 agonist, TMEM16A inh)
CC(C(=O)N1CCc2ccccc21)N1CCN(S(=O)(=O)c2cccc(C(F)(F)F)c2)CC1 (stereo unspecified)	none (no result: TMEM16A inh)
Cc1cc(C)nc(NC(=O)CSc2nc3ccccc3o2)n1	none
Cc1ccc(N/C(N)=N/c2nc3c(c(=O)[nH]2)CCCC3)c(C)c1	none
CCCC(=O)N1CCC1(C)C(=O)NS(=O)(=O)c1ccc(C(C)(C)C)cc1 (stereo unspecified)	none (no result: ANO1 activ, NTR1 agonist, TMEM16A inh)
CC(=O)Nc1ccc(S(=O)(=O)N2CCN=C2SCc2ccc([N+](=O)[O-])cc2)cc1	M1 ag parental 16.6
CCc1cc(C(=O)Nc2ccc(OC)nc2)sc1C	ANO1 activ -5.06
CN(C)S(=O)(=O)c1ccc(C(=O)OCC(=O)c2csc(N3CCCCC3)n2)cc1	none (no result: TMEM16A inh)
CCN1C(=O)c2cccc3c(N)ccc(c23)C1=O	M1 ag parental 72.3
CCC(=O)N1CCN(c2ccc(NC(=O)c3cc4ccccc4o3)cc2Cl)CC1	TMEM16A inh 100
Cc1c(NC(=O)c2ccc(NS(=O)(=O)c3ccc(F)c(F)c3)cc2)c(=O)n(-c2ccccc2)n1C	none (no result: TMEM16A inh)
N#Cc1nc(-c2ccccc2Cl)oc1NCc1ccco1	ANO1 activ -4.7
Cc1ccc(-c2nn(-c3ccccc3)cc2C(=O)Nc2ccc(C)c(S(=O)(=O)N3CCOCC3)c2)cc1	CHO-K1 Ca antag 24.5
C/C(=N\NC(=S)NCCc1ccccc1)c1ccc(Cl)cc1Cl	none
COc1ccc(C(CC(=O)O)c2ccc3c(c2)OCO3)cc1 (stereo unspecified)	none
Cc1cnc(NC(=O)COc2ccccc2)s1	CHO-K1 Ca antag 25
O=C1Nc2ccc(Cl)cc2[C@@](C#CC2CC2)(C(F)(F)F)O1	TMEM16A inh 100 (no result: CHO-K1 Ca PAM, ANO1 activ, CHO-K1 Ca antag, M1 ag parental)
COc1cc(F)ccc1-c1cc(C(=O)NCc2ccc(C(F)(F)F)cc2)[nH]n1	none (no result: ANO1 activ, NTR1 agonist, TMEM16A inh)
Cc1ccc(C)c2nc3sc(C(=O)N4CCOCC4)c(N)c3cc12	none
Cc1ccc(C)c(NC(=S)NCCSc2ccc(Cl)cc2)c1	none
Cc1cccc(C(=O)Nc2scc(-c3ccc(Br)cc3)c2C(=O)O)c1	none
COc1cc(C)ccc1OCCOCCOc1c(C)cc(C)cc1Br	TMEM16A inh 100
CCN1CCN(S(=O)(=O)c2cc(OCC(=O)NC3CCCCC3)c(C)cc2Cl)CC1	CHO-K1 Ca antag 26.7
FC(F)(F)c1cccc(CNC(=S)Nc2ccccc2)c1	CHO-K1 Ca antag 27
COc1ccc(NC(=O)COC(=O)C2CCN(S(=O)(=O)c3cccs3)CC2)cc1OC	none (no result: TMEM16A inh)
O=C1NC(=S)NC1=Cc1ccccc1O	M1 ag parental 17.4 (no result: NTR1 agonist, TMEM16A inh)
Cc1nc2sccn2c(=O)c1S(=O)(=O)NCc1ccccc1	CHO-K1 Ca antag 25.4
COc1cc2nc(SCc3ccc(Cl)cc3Cl)n(Cc3cccs3)c(=N)c2cc1OC	none
O=C(C[C@H]1C[C@H]2c3cc(NS(=O)(=O)c4ccc(F)cc4)ccc3O[C@H]2[C@H](CO)O1)NCc1ccncc1	none (no result: ANO1 activ, NTR1 agonist, TMEM16A inh)
CN(Cc1ccc(Br)s1)C(=O)CNC(=O)c1ccc2c(c1)OCO2	none (no result: TMEM16A inh)
Clc1c(CSc2nc3ccccc3o2)nc2ccccn12	ANO1 activ -21
CC(C)Oc1cccc(NC(=O)C2(C)CCN2C(=O)C(C)C)c1 (stereo unspecified)	none (no result: ANO1 activ, NTR1 agonist, TMEM16A inh)
FC(F)(F)Sc1ccc(NC(=S)NCc2ccccc2)cc1	CHO-K1 Ca antag 31
C[C@@H]1CN([C@@H](C)CO)C(=O)CCCn2nncc2CO[C@H]1CN(C)Cc1cccc(C(F)(F)F)c1	none (no result: ANO1 activ, NTR1 agonist, TMEM16A inh)
CC1=NN(c2ccccc2)C(=O)/C1=C\C=C1/N(C)c2ccccc2C1(C)C	M1 ag parental 32.0
CNC(=S)N1N=C(c2ccc(OC)cc2)CC1c1ccc(Cl)cc1Cl (stereo unspecified)	none
Cc1ccc(C(C[N+](=O)[O-])Sc2ccc(N)cc2)cc1 (stereo unspecified)	NTR1 agonist 54
CCn1c(N)c(C(=O)NC)sc1=S	TMEM16A inh 100
O=C(CCCc1c[nH]c2ccccc12)NCCc1c[nH]c2ccccc12	none
CN(CC1CCCO1)S(=O)(=O)c1ccc(C(=O)Nc2nc(-c3ccccn3)cs2)cc1 (stereo unspecified)	TMEM16A inh 25
CN(Cc1ccccc1)C(=O)CSc1nc2c(c(C(F)(F)F)n1)CCc1ccccc1-2	TMEM16A inh 25
Oc1cc(-c2cccnc2)cc2cccnc12	CHO-K1 Ca antag 72 (no result: TMEM16A inh)
CCOc1ccc([C@@H]2CC=C(C(=O)O)[C@H](c3cccc(Cl)c3)N2S(=O)(=O)c2ccc(C)cc2)cc1	ANO1 activ -6.9
Cc1coc2cc3oc(=O)c(CCC(=O)NC4CC4)c(C)c3cc12	CHO-K1 Ca antag 27.9
COc1cccc(NC(=O)c2nc3ncccn3n2)c1	ANO1 activ -5.4
CCn1c(SCC(=O)N/N=C/c2ccc(C)o2)nnc1-c1ccccc1	CHO-K1 Ca antag 28
COc1ccc(CCNC(=O)C2CC2)cc1	CHO-K1 Ca antag 28
c1ccc(-c2noc(CSc3nnnn3-c3ccccc3)n2)cc1	none
C[C@H]1COc2cccc(N(C)CCO)c2S(=O)(=O)N1	none (no result: ANO1 activ, NTR1 agonist, TMEM16A inh)
CCCSc1nc(C)cc(C)c1S(C)(=O)=O	none
COC(=O)C1(Cc2cc(-c3ccc(OC)cc3OC)no2)CCN(C(=O)OC(C)(C)C)CC1	TMEM16A inh 25
